A short description of test [1]: qHTS of pediatric cancer cell lines to identify multiple opportunities for drug repurposing: Primary screen for TC32 cells (AID 1347089). Also: % is scaled to controls: 0 for no effect and ±100 for the full control effect; nearly all actives have a fitted effect of over 60% in size. The method, boiled down: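 In the primary qHTS, MIPE compounds were tested at 11 concentrations (0.78 nM to 46 µM) and NPC compounds at 8 (0.59 nM to 46 µM) on TC32 cells for 48 h. CellTiter-Glo luminescence gave viability.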
Test [2] can be described thus: qHTS of pediatric cancer cell lines to identify multiple opportunities for drug repurposing: Primary screen for DAOY cells (AID 1347090). Also: nearly all actives have a fitted effect of over 55% in size. Also: potency is read from the fitted curve at half-maximal effect.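 As to activity change, negative = cytotoxic: series mostly up to about 46 µM; plate controls were DMSO for no effect and bortezomib for full effect.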 The method in brief: (§1)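 Eight- or eleven-point concentration series, 48 h treatment at 37 degrees C in growth media; readout CellTiter-Glo luminescence. Potency and efficacy were taken from the concentration-response curves.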
Test [3] in a line: qHTS of pediatric cancer cell lines to identify multiple opportunities for drug repurposing: Primary screen for SJ-GBM2 cells (AID 1347091). Also: potency is read from the fitted curve at half-maximal effect.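 As to activity change, negative = cytotoxic: plate controls were DMSO neutral control for no effect and bortezomib for full effect.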 The method, boiled down:
as §1

The nature of test [4]: qHTS of pediatric cancer cell lines to identify multiple opportunities for drug repurposing: Primary screen for A673 cells (AID 1347092). Also: nearly all actives have a fitted effect of over 45% in size. Also: potency is read from the fitted curve at half-maximal effect. As to activity change, negative = cytotoxic: % is scaled to controls: 0 for no effect and ±100 for the full control effect. The method in brief: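 48 h compound exposure, A673, 500-1,000 cells/well, 37 degrees C/5% CO2. MIPE: 11-point, 0.78 nM-46 µM; NPC: 8-point, 0.59 nM-46 µM (final). Readout CellTiter-Glo luminescence after 15 min RT.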
A short description of test [5]: qHTS of pediatric cancer cell lines to identify multiple opportunities for drug repurposing: Primary screen for SK-N-MC cells (AID 1347093). Also: potency is read from the fitted curve at half-maximal effect.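 As to activity change, negative = cytotoxic: series mostly up to about 46 µM; plate controls were DMSO neutral control for no effect and bortezomib for full effect.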 The method, boiled down: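 Metabolically active cells were quantified by ATP-dependent luminescence (CellTiter-Glo, 15 min at room temperature) following 48 h treatment. Cells had been plated at 500-1,000 per well and settled for 5 h beforehand.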

Test [6] in a line: qHTS of pediatric cancer cell lines to identify multiple opportunities for drug repurposing: Primary screen for U-2 OS cells (AID 1347096). Also: nearly all actives have a fitted effect of over 50% in size. Also: potency is read from the fitted curve at half-maximal effect.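 As to activity change, negative = cytotoxic: plate controls were DMSO wells for no effect and bortezomib positive control wells for full effect.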 The method in brief:
(§2)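 Cells (500-1,000/well) in growth media were settled 5 h at 37 degrees C, then given compounds for 48 h. Viability was read as CellTiter-Glo luminescence. Primary runs used MIPE at 11 points (0.78 nM-46 µM) and NPC at 8 points (0.59 nM-46 µM); follow-ups used 11 points.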

Test [7] is described as follows: qHTS of pediatric cancer cell lines to identify multiple opportunities for drug repurposing: Primary screen for NB1643 cells (AID 1347099). Also: nearly all actives have a fitted effect of over 50% in size. Also: potency is read from the fitted curve at half-maximal effect.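 As to activity change, negative = cytotoxic: plate controls were DMSO neutral control for no effect and bortezomib positive control for full effect.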 The method, boiled down:
(§3)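 500-1,000 cells/well; 5 h pre-incubation 37 °C/5% CO2; compound pinned; 48 h; CellTiter-Glo, 15 min RT; luminescence. MIPE 11-pt from 0.78 nM, NPC 8-pt from 0.59 nM final. Bortezomib 2.3 µM final as positive control.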

The nature of test [8]: qHTS of pediatric cancer cell lines to identify multiple opportunities for drug repurposing: Primary screen for LAN-5 cells (AID 1347100). Also: potency is read from the fitted curve at half-maximal effect.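 As to activity change, negative = cytotoxic: plate controls were DMSO neutral control for no effect and bortezomib positive control for full effect.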 The method, boiled down:
as §2

Test [9] is described as follows: qHTS of pediatric cancer cell lines to identify multiple opportunities for drug repurposing: Primary screen for Rh18 cells (AID 1347102). Also: nearly all actives have a fitted effect of over 65% in size. Also: potency is read from the fitted curve at half-maximal effect. The method, boiled down: as §2
Test [10] in a line: qHTS of pediatric cancer cell lines to identify multiple opportunities for drug repurposing: Primary screen for MG 63 (6-TG R) cells (AID 1347105). Also: nearly all actives have a fitted effect of over 50% in size. Also: potency is read from the fitted curve at half-maximal effect. As to activity change, negative = cytotoxic: % is scaled to controls: 0 for no effect and ±100 for the full control effect. The method in brief: as §3
Test [11] can be described thus: qHTS of pediatric cancer cell lines to identify multiple opportunities for drug repurposing: Primary screen for NB-EBc1 cells (AID 1347095). Also: potency is read from the fitted curve at half-maximal effect.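 As to activity change, negative = cytotoxic: plate controls were DMSO neutral control for no effect and bortezomib for full effect.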 The method in brief:
as §3

A short description of test [12]: qHTS of pediatric cancer cell lines to identify multiple opportunities for drug repurposing: Primary screen for BT-12 cells (AID 1347101). Also: nearly all actives have a fitted effect of over 25% in size. Also: potency is read from the fitted curve at half-maximal effect.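 As to activity change, negative = cytotoxic: plate controls were DMSO for no effect and bortezomib positive control for full effect.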 The method, boiled down: (§4)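 Cells (500-1,000/well) rested 5 h, then received compounds for 48 h; metabolically active cells were measured by CellTiter-Glo luminescence. Final concentrations spanned up to 46 µM (MIPE, 11-point) or 0.59 nM-46 µM (NPC, 8-point) in primary screens, 11-point in follow-ups.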

The nature of test [13]: qHTS of pediatric cancer cell lines to identify multiple opportunities for drug repurposing: Primary screen for OHS-50 cells (AID 1347103). Also: nearly all actives have a fitted effect of over 40% in size. Also: potency is read from the fitted curve at half-maximal effect. The method in brief: as §4
Test [14] can be described thus: qHTS of pediatric cancer cell lines to identify multiple opportunities for drug repurposing: Primary screen for RD cells (AID 1347104). Also: nearly all actives have a fitted effect of over 55% in size. Also: potency is read from the fitted curve at half-maximal effect.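 As to activity change, negative = cytotoxic: plate controls were DMSO for no effect and bortezomib for full effect.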 The method, boiled down:
as §3

Test [15] can be described thus: qHTS of pediatric cancer cell lines to identify multiple opportunities for drug repurposing: Primary screen for BT-37 cells (AID 1347094). Also: potency is read from the fitted curve at half-maximal effect.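 As to activity change, negative = cytotoxic: series mostly up to about 57 µM; plate controls were DMSO for no effect and bortezomib for full effect.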 The method, boiled down:
as §3

Test [16] is described as follows: qHTS of pediatric cancer cell lines to identify multiple opportunities for drug repurposing: Primary screen for Saos-2 cells (AID 1347097). Also: nearly all actives have a fitted effect of over 40% in size. As to activity change, negative = cytotoxic: % is scaled to controls: 0 for no effect and ±100 for the full control effect. The method, boiled down: as §3
Test [17] can be described thus: qHTS of pediatric cancer cell lines to identify multiple opportunities for drug repurposing: Primary screen for SK-N-SH cells (AID 1347098).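 Also: DMSO served as neutral control and bortezomib at 2.3 µM as positive control; % is scaled to controls: 0 for no effect and ±100 for the full control effect; nearly all actives have a fitted effect of over 65% in size.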 The method in brief: as §4
Test [18] addresses Tyrosine-protein phosphatase non-receptor type substrate 1 (Homo sapiens) + Leukocyte surface antigen CD47 (Homo sapiens) (UniProt P78324+Q08722). Briefly: CD47-SIRPalpha protein protein interaction - Alpha assay qHTS validation (AID 1347059).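 Also: bead proximity luminescence from CD47 binding SIRPalpha after compound preincubation with SIRPalpha; % is scaled to controls: 0 for no effect and ±100 for the full control effect.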 The method in brief:
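Soluble extracellular domains: Avi-tag biotinylated SIRPalpha (25 nM) preincubated 30 min RT with compound, then 6His-CD47 (12.5 nM) 30 min; Ni-NTA acceptor and streptavidin donor beads (10 ug/mL) 30 min, AlphaScreen read. PBS pH 7.4, 0.05% IGEPAL.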

Test [19] addresses Parathyroid hormone/parathyroid hormone-related peptide receptor (Homo sapiens) (UniProt Q03431). Briefly: qHTS for PTHR1 Agonists: Optimization Screen against the NCGC LOPAC library (AID 1347079).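 Also: GloSensor cAMP luminescence in HEK-293 GP2 cells expressing human PTHR1 with IBMX; 0% is about no effect.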 The method in brief:
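Compounds were tested across a qHTS titration. PTHR1-expressing GP2 cells report cAMP rises via GloSensor luminescence after 1 hr compound exposure at 37C with IBMX present.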

The values below come from PubChem BioAssay (NCATS).

Where “and” joins values, the source holds several entries; their conditions need not be identical. Equal entries are not always repeated. Values without a mark were called inactive. Inconclusive results are not listed. Some compounds were tested as several samples or in several runs, with calls that do not always agree. Calls of active or inactive are those of the source. Calls follow the shape of the dose curve; as a rule, active = well fitted curve in the direction sought with a large enough effect; inconclusive = small, poorly fitted or top-dose-only effect, or another doubt; inactive = no such curve, though single readings can be large; an effect the other way counts as inactive or inconclusive.

Chain of Tyrosine-protein phosphatase non-receptor type substrate 1 (Homo sapiens) + Leukocyte surface antigen CD47 (Homo sapiens) (P78324 whole entry, looked up, the tested form may be a part): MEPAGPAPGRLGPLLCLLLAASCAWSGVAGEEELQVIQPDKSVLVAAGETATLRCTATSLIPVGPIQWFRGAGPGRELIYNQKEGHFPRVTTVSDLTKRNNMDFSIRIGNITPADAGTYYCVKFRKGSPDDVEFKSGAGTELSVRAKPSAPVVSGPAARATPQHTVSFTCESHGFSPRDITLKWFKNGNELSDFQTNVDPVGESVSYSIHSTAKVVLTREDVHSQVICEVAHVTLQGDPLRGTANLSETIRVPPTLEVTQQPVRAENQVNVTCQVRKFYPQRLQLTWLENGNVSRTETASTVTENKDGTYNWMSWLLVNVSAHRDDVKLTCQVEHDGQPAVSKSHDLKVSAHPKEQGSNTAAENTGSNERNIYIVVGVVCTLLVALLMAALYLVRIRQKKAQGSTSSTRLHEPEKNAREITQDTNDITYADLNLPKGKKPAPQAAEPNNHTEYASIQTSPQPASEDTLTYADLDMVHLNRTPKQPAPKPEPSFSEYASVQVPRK
Chain of Tyrosine-protein phosphatase non-receptor type substrate 1 (Homo sapiens) + Leukocyte surface antigen CD47 (Homo sapiens) (Q08722 whole entry, looked up, the tested form may be a part): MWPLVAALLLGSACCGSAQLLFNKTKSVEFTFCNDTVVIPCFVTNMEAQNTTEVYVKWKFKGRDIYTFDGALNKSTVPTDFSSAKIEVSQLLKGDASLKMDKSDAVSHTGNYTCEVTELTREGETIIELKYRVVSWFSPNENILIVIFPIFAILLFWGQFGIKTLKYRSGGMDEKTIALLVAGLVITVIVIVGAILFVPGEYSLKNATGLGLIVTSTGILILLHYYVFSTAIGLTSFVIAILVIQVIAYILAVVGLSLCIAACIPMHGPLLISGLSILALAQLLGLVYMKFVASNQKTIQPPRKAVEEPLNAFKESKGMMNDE
Chain of Parathyroid hormone/parathyroid hormone-related peptide receptor (Homo sapiens) (Q03431 whole entry, looked up): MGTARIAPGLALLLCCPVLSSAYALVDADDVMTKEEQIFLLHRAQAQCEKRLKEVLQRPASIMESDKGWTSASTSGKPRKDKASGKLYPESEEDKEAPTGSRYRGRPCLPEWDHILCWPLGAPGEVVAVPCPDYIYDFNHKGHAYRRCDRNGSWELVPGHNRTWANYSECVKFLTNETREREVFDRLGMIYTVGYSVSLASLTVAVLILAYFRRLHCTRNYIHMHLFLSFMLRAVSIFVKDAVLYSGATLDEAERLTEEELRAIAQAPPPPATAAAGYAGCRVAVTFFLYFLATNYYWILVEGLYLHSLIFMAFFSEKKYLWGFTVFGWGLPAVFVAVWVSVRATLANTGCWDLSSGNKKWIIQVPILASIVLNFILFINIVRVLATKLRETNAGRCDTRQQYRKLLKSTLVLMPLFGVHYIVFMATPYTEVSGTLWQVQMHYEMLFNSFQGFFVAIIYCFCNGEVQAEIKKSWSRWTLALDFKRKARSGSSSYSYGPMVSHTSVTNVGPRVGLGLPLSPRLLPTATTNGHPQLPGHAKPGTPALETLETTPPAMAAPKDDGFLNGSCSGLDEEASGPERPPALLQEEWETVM

With `Cc1nc(Nc2ncc(C(=O)Nc3c(C)cccc3Cl)s2)cc(N2CCN(CCO)CC2)n1`, the Potency result in test [1], in test [7] and in [8] was “inactive” in each case. Moreover, the Potency in test [2] was 23.5 µM (active) and 8.41 µM (active); in test [3], 18.7 µM (active) and 15 µM (active); in test [4] it was 3.72 µM (active) and 3.35 µM (active); in test [5] it was 18.7 µM (active) and 16.8 µM (active); in test [6], 18.7 µM (active) and 13.3 µM (active); in test [9] it was 0.0335 µM (active). Also, the Potency in [10] is 0.0084 µM (active).

In the case of `COc1cc2c(N3CCN(C(=O)Nc4ccc(OC(C)C)cc4)CC3)ncnc2cc1OCCCN1CCCCC1`, the Potency entry in test [1], in [2], in test [3], in [11] and in test [10] was “inactive” throughout. Moreover, the Potency in [4] was 29.6 µM (active); in test [5], 23.5 µM (active); in test [8], 18.7 µM (active); in [12] it was 24.3 µM (active); in test [13], 27.3 µM (active) and 19.5 µM (active); in [14] it was 26.4 µM (active) and 26.6 µM (active).

Regarding `Cn1c(NCCN(CCO)CCCc2ccc([N+](=O)[O-])cc2)cc(=O)n(C)c1=O`, the Potency entry in [1], in [2], in test [3], in test [4], in test [15] and in test [11] was “inactive” throughout. Moreover, the Potency result in test [6], in test [16], in [17], in [12], in [9] and in test [10] was “inactive” each time.

For the compound `Oc1ccc(-c2nc(-c3ccc(F)cc3)c(-c3ccncc3)[nH]2)cc1`, the Potency entry in [18], in test [15], in test [11] and in [12] was “inactive” throughout. In addition, the call in test [19] was inactive. The Potency in test [2] was 23.5 µM (active); in test [4], 14.8 µM (active); in test [5] it was 2.35 µM (active); in [7], 10.5 µM (active); in test [14], 29.6 µM (active).

For the compound `CCN(CCO)CCCC(C)Nc1ccnc2cc(Cl)ccc12` (centres undefined), the Potency entry in test [1], in test [2], in [16], in test [12] and in test [9] was “inactive” each time. Also, the activity change, negative = cytotoxic was 13.4% [at 4.84 µM] in test [3]; 4.16% [at 4.84 µM] in [4]; -1.47% [at 4.84 µM] in [5]; 5.71% [at 6.03 µM] in test [15]; 13.9% [at 4.84 µM] in test [11]; -2.15% [at 6 µM] in [17]. The activity change, negative = cytotoxic in test [7] was 19.4% [at 4.84 µM]; in test [8] it was 22.8% [at 4.84 µM]; in test [14], 5.84% [at 4.84 µM]; in test [10], 6.76% [at 4.84 µM]. For the same compound, the Potency is 2.35 µM (active) in test [4]; 2.96 µM (active) in [5]; 3.85 µM (active) in test [15]; 1.18 µM (active) in [11]; 3.72 µM (active) in test [8].

Consider `CCCS(=O)c1ccc2nc(NC(=O)OC)[nH]c2c1` (centres undefined), for which the Potency result in test [1], in test [6] and in test [7] was “inactive” each time. In addition, the Potency in test [2] was 26.6 µM (active) and 23.5 µM (active); in [3], 21.1 µM (active) and 18.7 µM (active); in test [4], 29.6 µM (active); in [5], 7.5 µM (active) and 18.7 µM (active); in [11] it was 10.5 µM (active); in [16] it was 13.3 µM (active). Besides, the Potency in test [8] was 16.8 µM (active).

Take `CC(C)(S)[C@@H](N)C(=O)O`: the Potency entry in test [1], in [2], in test [3], in [4], in test [5] and in test [15] was “inactive” in each case. Moreover, the Potency entry in test [11], in test [6], in test [16], in test [17], in test [7] and in test [8] was “inactive” in each case. Moreover, the Potency entry in test [12], in test [9], in test [13], in test [14] and in test [10] was “inactive” each time.

Turning to `O=C(O)CCNC(=O)c1ccc(N=Nc2ccc(O)c(C(=O)O)c2)cc1`, the Potency result in test [1], in [2], in [3], in [4], in test [15] and in test [6] was “inactive” in each case. In addition, the Potency result in test [16], in test [7], in test [8], in [12], in [9] and in test [13] was “inactive” each time. The Potency result in test [14] and in test [10] was “inactive” in each case.
